Laboratory results as given in the supplement of paper PMC9694430.
Several values for one entry are separate records, joined by “and”; a condition that tells them apart may be missing. Equal entries are not always repeated. Structures can show the parent of a compound that is named as a salt.

System: LOC_OS02G17970-cb001
Test: thermal shift delta Tm vs DMSO control; higher = stronger stabilization (binding)
Settings: 12.5 µM; protein concentration 2 µM
Method in brief: (§1)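 Heating from 25°C to 95°C at 0.05°C/s, fluorescence was recorded for 19.5 μl wells of 2 μM E. coli-expressed, purified rice kinase domain in 100 mM potassium phosphate pH 7.5, 150 mM NaCl, 10% glycerol and 5 × SYPRO Orange with compound in DMSO. Boltzmann fits gave melting temperatures for this differential scanning fluorimetry assay. The shift reported is the mean of three replicates against the DMSO-only protein.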
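Also: purified Escherichia coli-expressed rice kinase domain construct.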

| Structure (SMILES) | thermal shift delta Tm |
| --- | --- |
| COc1cc(Nc2ncc(F)c(Nc3ccc4c(n3)NC(=O)C(C)(C)O4)n2)cc(OC)c1OC | 0.45 °C |
| Cc1ccc(-n2nc(C(C)(C)C)cc2NC(=O)Nc2ccc(OCCN3CCOCC3)c3ccccc23)cc1 [Doramapimod (BIRB 796)] | 0.9 °C |
| CC#CC(=O)N1CC[C@@H](n2c(=O)n(-c3ccc(Oc4ccccc4)cc3)c3c(N)ncnc32)C1 [ONO-4059 (GS-4059) hydrochloride] | 0.51 °C |
| O=C(NC[C@H](O)CO)c1ccncc1Nc1ccc(I)cc1F | 0.32 °C |
| CO[C@H]1C[C@@H]2CC[C@@H](C)[C@@](O)(O2)C(=O)C(=O)N2CCCC[C@H]2C(=O)O[C@H]([C@H](C)C[C@@H]2CC[C@@H](O)[C@H](OC)C2)CC(=O)[C@H](C)/C=C(\C)[C@@H](O)[C@@H](OC)C(=O)[C@H](C)C[C@H](C)/C=C/C=C/C=C/1C [Rapamycin (Sirolimus)] | 0.46 °C |
| COc1c(C)c(C(=O)c2ccc(N)c(C(=O)O)c2)n2ccccc12 | 1.28 °C |
| CC(C)CC(=O)Nc1n[nH]c2c1CN(C(=O)C1CCN(C)CC1)C2(C)C | 1.36 °C |
| COc1cc2ncnc(Nc3ccc(O)c(Br)c3)c2cc1OC | 1.06 °C |
| CCN(CC)CCCC(C)Nc1nc(C)cc(Nc2ccc3nc(C)cc(N)c3c2)n1 (centres undefined) | 0.8 °C |
| Cc1cc(NC(=O)c2cccc(NC(=O)/C=C/CN(C)C)c2)ccc1Nc1nccc(-c2cccnc2)n1 | 1.45 °C |
| COc1cc2ncnc(Nc3cccc(Cl)c3F)c2cc1OC(=O)N1CCN(C)C[C@H]1C | 0.79 °C |
| Cc1ccc(C(=O)Nc2ccc(Oc3cc4cnn(C)c4cc3-c3cn[nH]c3)c(F)c2)c(=O)n1-c1ccc(F)cc1 | 1.48 °C |
| CC#CC(=O)N1CCC[C@H]1c1nc(-c2ccc(C(=O)Nc3ccccn3)cc2)c2c(N)nccn12 [Acalabrutinib (ACP-196)] | 0.74 °C |
| Nc1ncccc1-c1nc2ccc(-c3ccccc3)nc2n1-c1ccc(C2(N)CCC2)cc1 [Miransertib (ARQ 092) HCl] | -0.46 °C |
| Cc1cc(C(C)Nc2ccccc2)c2nc(N3CCOCC3)cc(=O)n2c1 (centres undefined) | 0.24 °C |
| COc1cc2nccc(Oc3ccc(NC(=O)C4(C(=O)Nc5ccc(F)cc5)CC4)cc3)c2cc1OC [Cabozantinib malate (XL184)] | 0.98 °C |
| COC(=O)N[C@@H](C)CNc1nccc(-c2cn(C(C)C)nc2-c2cc(Cl)cc(NS(C)(=O)=O)c2F)n1 [Encorafenib (LGX818)] | 0.55 °C |
| COc1ccc(C(=O)Nc2sc3c(c2C(N)=O)CCCC3)cc1OC | 0.27 °C |
| CN1C(=O)[C@@H](NC(=O)c2n[nH]c(Cc3ccccc3)n2)COc2ccccc21 | 0.62 °C |

| Structure (SMILES) | thermal shift delta Tm |
| --- | --- |
| Nc1nccc(Oc2ccc(NC(=O)c3c[nH]cc(-c4ccc(F)cc4)c3=O)cc2F)c1Cl | 1.52 °C |
| COc1cc2c(c(OC)c1OC)-c1c(cc3c(c1OC)OCO3)CC(C)C(C)C2 (centres undefined) [Schisandrin B (Sch B)] | 0.95 °C |
| COC(=O)c1ccc2c(c1)NC(=O)/C2=C(\Nc1ccc(N(C)C(=O)CN2CCN(C)CC2)cc1)c1ccccc1 [Nintedanib (BIBF 1120)] | -0.36 °C |
| O=C(Nc1ccccc1C(=O)NC1CCCCNC1=O)c1cc2ccccc2s1 (centres undefined) | 0.88 °C |
| Cc1cc(C)c(/C=C2\C(=O)Nc3ccccc32)[nH]1 [Semaxanib (SU5416)] | 1.09 °C |
| N#Cc1cccc(-c2c[nH]c3ncnc(N4CCOCC4)c23)c1 | 0.73 °C |
| Cc1ccc2nc(NCCN)c3ncc(C)n3c2c1 | 0.51 °C |
| C[C@@H]1CCN(C(=O)CC#N)C[C@@H]1N(C)c1ncnc2[nH]ccc12 | 0 °C and 1.09 °C |
| Cc1nc(NC(=O)N2CCC[C@H]2C(N)=O)sc1-c1ccnc(C(C)(C)C(F)(F)F)c1 [Alpelisib (BYL719)] | 1.03 °C |
| CNc1nc(Nc2cn(C(C)(C)C#N)nc2C)ncc1C(F)(F)F | 1.09 °C |
| O=C(Nc1c[nH]nc1-c1nc2ccc(CN3CCOCC3)cc2[nH]1)NC1CC1 | 0.14 °C |
| N#Cc1ccc(-c2c(-c3ncn[nH]3)sc(N3CCOCC3)c2C#N)c(F)c1 | 1.24 °C |
| Oc1cccc(-c2nc(N3CCOCC3)c3oc4ncccc4c3n2)c1 | 0.74 °C |
| CN(C)C/C=C/C(=O)Nc1ccc(C(=O)Nc2cccc(Nc3ncc(Cl)c(-c4c[nH]c5ccccc45)n3)c2)cc1 | 1.88 °C |
| CCNC(=O)Nc1ccc(-c2nc(N3CCOC[C@@H]3C)c3c(n2)C(C)(C)S(=O)(=O)C3)cc1 | -0.21 °C |
| CNC(=O)c1cc(Oc2ccc3nc(N[C@@H]4CCCC[C@H]4O)sc3c2)ccn1 | 0.53 °C |
| CN(C)CCOc1ccc(-c2nc(-c3ccncc3)c(-c3ccc4c(c3)CC/C4=N\O)[nH]2)cc1 | -0.1 °C |
| Cc1ccc(NC(=O)c2cccc(N(C)C)c2)cc1NC(=O)c1ccc(O)cc1 | 0.95 °C |

System: LOC_OS02G45750-cb003
Test: as above
Settings: 12.5 µM; protein concentration 2 µM
Method in brief: as §1

| Structure (SMILES) | thermal shift delta Tm |
| --- | --- |
| COc1cc(Nc2ncc(F)c(Nc3ccc4c(n3)NC(=O)C(C)(C)O4)n2)cc(OC)c1OC | 6.19 °C |
| Cc1ccc(-n2nc(C(C)(C)C)cc2NC(=O)Nc2ccc(OCCN3CCOCC3)c3ccccc23)cc1 [Doramapimod (BIRB 796)] | -1.12 °C |
| CC#CC(=O)N1CC[C@@H](n2c(=O)n(-c3ccc(Oc4ccccc4)cc3)c3c(N)ncnc32)C1 [ONO-4059 (GS-4059) hydrochloride] | 0.78 °C |
| O=C(NC[C@H](O)CO)c1ccncc1Nc1ccc(I)cc1F | 0.45 °C |
| CO[C@H]1C[C@@H]2CC[C@@H](C)[C@@](O)(O2)C(=O)C(=O)N2CCCC[C@H]2C(=O)O[C@H]([C@H](C)C[C@@H]2CC[C@@H](O)[C@H](OC)C2)CC(=O)[C@H](C)/C=C(\C)[C@@H](O)[C@@H](OC)C(=O)[C@H](C)C[C@H](C)/C=C/C=C/C=C/1C [Rapamycin (Sirolimus)] | 0.22 °C |
| COc1c(C)c(C(=O)c2ccc(N)c(C(=O)O)c2)n2ccccc12 | 0.38 °C |
| CC(C)CC(=O)Nc1n[nH]c2c1CN(C(=O)C1CCN(C)CC1)C2(C)C | 0.62 °C |
| COc1cc2ncnc(Nc3ccc(O)c(Br)c3)c2cc1OC | 1.02 °C |
| CCN(CC)CCCC(C)Nc1nc(C)cc(Nc2ccc3nc(C)cc(N)c3c2)n1 (centres undefined) | 1.05 °C |
| Cc1cc(NC(=O)c2cccc(NC(=O)/C=C/CN(C)C)c2)ccc1Nc1nccc(-c2cccnc2)n1 | 3.5 °C |
| COc1cc2ncnc(Nc3cccc(Cl)c3F)c2cc1OC(=O)N1CCN(C)C[C@H]1C | 1.31 °C |
| Cc1ccc(C(=O)Nc2ccc(Oc3cc4cnn(C)c4cc3-c3cn[nH]c3)c(F)c2)c(=O)n1-c1ccc(F)cc1 | 1.6 °C |
| CC#CC(=O)N1CCC[C@H]1c1nc(-c2ccc(C(=O)Nc3ccccn3)cc2)c2c(N)nccn12 [Acalabrutinib (ACP-196)] | 1.09 °C |
| Nc1ncccc1-c1nc2ccc(-c3ccccc3)nc2n1-c1ccc(C2(N)CCC2)cc1 [Miransertib (ARQ 092) HCl] | 0.57 °C |
| Cc1cc(C(C)Nc2ccccc2)c2nc(N3CCOCC3)cc(=O)n2c1 (centres undefined) | -0.62 °C |
| COc1cc2nccc(Oc3ccc(NC(=O)C4(C(=O)Nc5ccc(F)cc5)CC4)cc3)c2cc1OC [Cabozantinib malate (XL184)] | 0.86 °C |
| COC(=O)N[C@@H](C)CNc1nccc(-c2cn(C(C)C)nc2-c2cc(Cl)cc(NS(C)(=O)=O)c2F)n1 [Encorafenib (LGX818)] | 0.44 °C |
| COc1ccc(C(=O)Nc2sc3c(c2C(N)=O)CCCC3)cc1OC | 3.21 °C |
| CN1C(=O)[C@@H](NC(=O)c2n[nH]c(Cc3ccccc3)n2)COc2ccccc21 | 0.85 °C |

| Structure (SMILES) | thermal shift delta Tm |
| --- | --- |
| Nc1nccc(Oc2ccc(NC(=O)c3c[nH]cc(-c4ccc(F)cc4)c3=O)cc2F)c1Cl | 1.54 °C |
| COc1cc2c(c(OC)c1OC)-c1c(cc3c(c1OC)OCO3)CC(C)C(C)C2 (centres undefined) [Schisandrin B (Sch B)] | -0.1 °C |
| COC(=O)c1ccc2c(c1)NC(=O)/C2=C(\Nc1ccc(N(C)C(=O)CN2CCN(C)CC2)cc1)c1ccccc1 [Nintedanib (BIBF 1120)] | 2.59 °C |
| O=C(Nc1ccccc1C(=O)NC1CCCCNC1=O)c1cc2ccccc2s1 (centres undefined) | 0.67 °C |
| Cc1cc(C)c(/C=C2\C(=O)Nc3ccccc32)[nH]1 [Semaxanib (SU5416)] | 0 °C |
| N#Cc1cccc(-c2c[nH]c3ncnc(N4CCOCC4)c23)c1 | 3.36 °C |
| Cc1ccc2nc(NCCN)c3ncc(C)n3c2c1 | 1.07 °C |
| C[C@@H]1CCN(C(=O)CC#N)C[C@@H]1N(C)c1ncnc2[nH]ccc12 | 0.35 °C and 0.85 °C |
| Cc1nc(NC(=O)N2CCC[C@H]2C(N)=O)sc1-c1ccnc(C(C)(C)C(F)(F)F)c1 [Alpelisib (BYL719)] | -0.52 °C |
| CNc1nc(Nc2cn(C(C)(C)C#N)nc2C)ncc1C(F)(F)F | 0.99 °C |
| O=C(Nc1c[nH]nc1-c1nc2ccc(CN3CCOCC3)cc2[nH]1)NC1CC1 | 8.3 °C |
| N#Cc1ccc(-c2c(-c3ncn[nH]3)sc(N3CCOCC3)c2C#N)c(F)c1 | 1.03 °C |
| Oc1cccc(-c2nc(N3CCOCC3)c3oc4ncccc4c3n2)c1 | -0.07 °C |
| CN(C)C/C=C/C(=O)Nc1ccc(C(=O)Nc2cccc(Nc3ncc(Cl)c(-c4c[nH]c5ccccc45)n3)c2)cc1 | 6.63 °C |
| CCNC(=O)Nc1ccc(-c2nc(N3CCOC[C@@H]3C)c3c(n2)C(C)(C)S(=O)(=O)C3)cc1 | 0.42 °C |
| CNC(=O)c1cc(Oc2ccc3nc(N[C@@H]4CCCC[C@H]4O)sc3c2)ccn1 | 0.99 °C |
| CN(C)CCOc1ccc(-c2nc(-c3ccncc3)c(-c3ccc4c(c3)CC/C4=N\O)[nH]2)cc1 | 0.22 °C |
| Cc1ccc(NC(=O)c2cccc(N(C)C)c2)cc1NC(=O)c1ccc(O)cc1 | 0.7 °C |
